Assay results from PubChem BioAssay AID624305 (National Center for Advancing Translational Sciences (NCATS), 2012).
Results filed as inconclusive are left out. A call without a number means that no potency is given here. Values without a mark were called inactive. Activity calls are given as the source filed them. The call rests on the fitted dose curve; in most records, active means well fitted activation curve with a large enough effect; inconclusive means small, poorly fitted or top-dose-only effect; inactive means no such curve, though single readings can be large or run the other way.

Test: qHTS assay for re-activators of p53 using a Luc reporter: Hit Validation; further: nearly all actives have a fitted effect of over 75% in size
Details: p53-responsive luciferase reporter cells, luminescence, H1299 line expressing heat-sensitive Ala138Val p53; series mostly up to 46.1 µM
Outline: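 H1299 (p53-null) cells stably carrying p53-A138V and a BP100-luciferase reporter, 1000 cells/well, treated 24 h at 37 deg C. Compounds at several concentrations, 1:5 dilution; nocodazole control; luminescence read after 10 min with detection reagent.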
Potency means the concentration at half of the fitted maximal effect.

Structure (SMILES)	Potency	activation
c1nc(C2CCCCC2)cc2cc3c(cc12)OCO3	6510 nM (active)	–
Oc1[nH]c2ccccc2c1C=Nc1ccc2c(c1)OCCO2	326 nM (active)	–
COc1ccc(-c2cc(C(F)(F)F)nc(-n3ccnc3C)n2)cc1	inactive	–
O=C(Nc1cccnc1)c1ccc([N+](=O)[O-])s1	inactive	–
Cc1ccsc1C(=O)Nc1ccc2c(c1)OCCO2	326 nM (active)	–
COC(=O)c1ccc(/C=C/c2ccc3cccc(OC(C)=O)c3n2)cc1	2910 nM (active)	–
COCCCN(C(C)=O)c1nc(-c2ccc(OC)cc2)cs1	2310 nM (active)	–
Cc1cccc(C)c1NC(=O)CC(NCc1ccco1)C(=O)O (stereo not drawn)	–	-13.7% [at 9.22 µM]
O=C(CN1C(=O)COc2ccccc21)Nc1ccc(F)cc1	inactive	–
CC(C)CCn1cnc2c(sc3nc4c(cc32)CSC(C)(C)C4)c1=O	517 nM (active)	–
O=C(Nc1ccc(Br)cn1)c1cccc(-c2cc3ccccc3oc2=O)c1	16400 nM (active)	–
O=C(NNC1=C(C(=O)C(F)(F)F)CCC1)c1cccc(O)c1	inactive	–
O=C(NC(=S)Nc1nc2ccccc2s1)c1ccco1	580 nM (active)	–
O=C(NNC(=O)C1CCCO1)c1ccccc1Cl (stereo not drawn)	inactive	–
COc1ccc2[nH]c(=O)c3c(c2c1)OC(C)(C)C=C3	inactive	–
O=[N+]([O-])c1ccc(NC(=S)NCCc2ccc(F)cc2)cc1	inactive	–
COc1ccc(N(C(=O)Nc2ccc(Cl)cc2)C2=NCCC2)cc1	inactive	–
c1ccc(-c2cc3cc4c(cc3cn2)OCO4)cc1	11600 nM (active)	–
O=C(Nc1nc2ccccc2s1)c1ccc2c(c1)OCO2	206 nM (active)	–

Structure (SMILES)	Potency	activation
Cc1ccc(-n2c(C)cc(C(=O)CSc3nnc4ccccn34)c2C)cc1	6510 nM (active)	–
Cc1ccsc1/C=C(\C#N)C(=O)Nc1c(C)n(C)n(-c2ccccc2)c1=O	inactive	–
COc1ccc(NC(=O)CN(C)CC(=O)Nc2ccccc2SC)cc1	inactive	–
COCCCN=C(c1ccco1)n1c(=S)nc(-c2ccco2)n(CCCOC)c1=S	inactive	–
C/C(=N\OCC(=O)NC12CC3CC(CC(C3)C1)C2)c1cc2ccccc2o1	inactive	–
Cc1nn2cc(-c3ccc(-c4ccccc4)cc3)nc2s1	184 nM (active)	–
O=C(Oc1ccccc1/C=C\C(=O)c1cc2ccccc2o1)c1cccc(F)c1	206 nM (active)	–
CCCC(=O)NC(c1cccs1)c1cc([N+](=O)[O-])c2cccnc2c1O (stereo not drawn)	inactive	–
O=C(/C=C/c1cccs1)Nc1ccc(Br)cn1	1840 nM (active)	–
O=C(Nc1ccc2c(c1)CCC2)c1ccccc1	411 nM (active)	–
O=C(O)C1CC(=O)N(c2ccc(Br)cc2)C1 (stereo not drawn)	inactive	–
C=CCn1c(C)cc(C(=O)COC(=O)c2ccc(N)c([N+](=O)[O-])c2)c1C	411 nM (active)	–
CC(Sc1nc(N)cc(=O)[nH]1)C(=O)NNC(=O)c1cccc(Cl)c1 (stereo not drawn)	inactive	–
COc1ccc(-c2nsc3c(N4CCCC4)ncnc23)cc1	92 nM (active)	–
Cc1cccc(N2CCN(S(=O)(=O)c3ccc4c(c3)CCC(=O)N4)CC2C)c1 (stereo not drawn)	inactive	–
CS(=O)(=O)n1nc(-c2ccc(Cl)cc2)nc1SCc1ccccc1	20600 nM (active)	–
Cc1cs/c(=N\N=C\c2ccc(O)cc2)n1Cc1ccco1	inactive	–
CCCN(C(=O)c1cccc(S(=O)(=O)N2CCCc3ccccc32)c1)C1CCS(=O)(=O)C1 (stereo not drawn)	inactive	–
CCc1ccc(OCC(=O)NC(NC(=S)Nc2ccccc2C)C(Cl)(Cl)Cl)cc1 (stereo not drawn)	inactive	–
